Experimental data reported in PubChem BioAssay (NCI).
Compounds without any hit were thinned out: in the full panel of roughly 83,000, 20% have a hit.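 How to read the values: 0–100, growth inhibition (40 = 60% inhibited); 0, no net growth; -100 to 0, cell death (-40 = 40% of starting cells died; -100 = all dead).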 Activity calls are given as the source filed them. How the source made its calls: active means growth percent below 10; inactive means the rest.

Key:
Test in all cases: NCI-60 one-dose screen, 48 h (100 = growth as untreated, 0 = no growth, -100 = all killed)
Conditions in all cases: 10 µM unless noted
[1] = tested on: HCT-15 colon
[2] = tested on: HT29 colon
[3] = tested on: SNB-75 CNS
[4] = tested on: SNB-19 CNS
[5] = tested on: U251 CNS
[6] = tested on: PC-3 prostate
[7] = tested on: SK-MEL-5 melanoma
[8] = tested on: UACC-62 melanoma
[9] = tested on: LOX IMVI melanoma
[10] = tested on: SK-MEL-28 melanoma
[11] = tested on: SK-MEL-2 melanoma
[12] = tested on: EKVX NSCLC
[13] = tested on: SN12C renal
[14] = tested on: TK-10 renal
[15] = tested on: ACHN renal
[16] = tested on: CAKI-1 renal
[17] = tested on: A498 renal
[18] = tested on: CCRF-CEM leukemia
[19] = tested on: MOLT-4 leukemia
[20] = tested on: UO-31 renal

Measured: growth

CC(C)CC(=O)C(CCc1ccccn1)C(C)C (centres undefined)
inactive: [1] 101% | [2] 98.3% | [3] 111% | [4] 108% | [5] 107% | [6] 99.7% | [7] 103% | [8] 103% | [9] 96.5% | [10] 109% | [11] 103% | [12] 99.4% | [13] 107% | [14] 102% | [15] 101% | [16] 79% | [17] 91.8% | [18] 97.2% | [19] 108%

COc1cc(OC)c(Cl)cc1N
inactive: [1] 96.6% | [2] 107% | [3] 101% | [4] 100% | [5] 104% | [6] 88.7% | [7] 112% | [8] 97.8% | [9] 101% | [10] 109% | [11] 116% | [13] 93.1% | [20] 91.3% | [14] 105% | [15] 101% | [16] 91.6% | [17] 90.9% | [18] 97.3%

Cc1ccc(C(CN(C)C)C(=O)c2ccccc2)cc1 (centres undefined)
inactive: [3] 54.1% | [4] 85.7% | [5] 41.7% | [6] 32.9% | [7] 64.1% | [10] 50.7% | [11] 49.7% | [12] 68.7% | [13] 36.4% | [14] 44.8% | [16] 52.4% | [17] 60.6%
active: [1] -12.1% | [2] -34.3% | [8] 6.99% | [9] -6.07% | [15] -2.93% | [18] -9.16% | [19] -9.61%

CS(=O)(=O)c1ccc(C(=O)Nc2ccc(Cl)c(-c3ccccn3)c2)c(Cl)c1
active: [2] -7.2% | [6] 7.55% | [11] -6.37% | [16] -17.6% | [17] 6.2%
inactive: [1] 22.7% | [3] 14% | [4] 51.1% | [5] 15.5% | [7] 10.9% | [8] 19.7% | [9] 16% | [10] 23.2% | [12] 23.5% | [13] 28.2% | [14] 11.9% | [15] 27.9% | [19] 11.5%

O=C(c1ccccc1)C1OC1C(=O)c1ccccc1 (centres undefined)
active: [2] 10% | [9] 2.54%
inactive: [1] 13.1% | [3] 11.1% | [4] 92.9% | [5] 28.1% | [6] 51% | [7] 37.7% | [8] 46.8% | [10] 49.2% | [11] 34% | [13] 28.2% | [20] 60.1% | [14] 36.9% | [15] 33.1% | [16] 14.6% | [17] 95.6% | [18] 12.1% | [19] 45.6%

CCCCSc1ncnc2c1ncn2C1CCCCO1 (centres undefined)
inactive: [1] 102% | [2] 109% | [3] 104% | [4] 103% | [5] 99.9% | [6] 99.5% | [7] 104% | [8] 99.6% | [9] 101% | [10] 119% | [11] 104% | [12] 115% | [13] 103% | [14] 109% | [15] 110% | [16] 110% | [17] 94.6% | [18] 99.6% | [19] 96.9%

Nc1nc(N)c2cc(NCc3ccc(Cl)c(Cl)c3)ccc2n1
inactive: [17] 34.2%
active: [1] -80% | [2] -76.3% | [3] -97.1% | [4] -85.6% | [5] -94.5% | [6] -88.7% | [7] -97.5% | [8] -84% | [9] -80.4% | [10] -94.1% | [11] -79.2% | [13] -79.5% | [20] -75.4% | [14] -93.8% | [15] -94.8% | [16] -68.4% | [18] -49.2% | [19] -55.6%

O=C(/C=C/c1ccco1)c1ccccc1O
inactive: [1] 93.1% | [2] 112% | [3] 108% | [4] 102% | [5] 109% | [6] 95.9% | [7] 111% | [8] 103% | [9] 95.2% | [10] 111% | [11] 108% | [12] 104% | [13] 102% | [14] 122% | [15] 102% | [16] 99.3% | [17] 106% | [18] 76.5% | [19] 118%

CC(=O)OC[C@H]1O[C@@H](n2c(=O)cc(N)[nH]c2=O)C(OC(C)=O)[C@@H]1OC(C)=O (some centres undefined)
inactive: [1] 99.7% | [2] 106% | [3] 75.9% | [4] 98.7% | [5] 97.7% | [6] 95.3% | [7] 99.5% | [8] 94.6% | [9] 99.9% | [10] 110% | [11] 105% | [13] 103% | [20] 78.6% | [14] 97.8% | [15] 101% | [16] 88.8% | [17] 98.1% | [18] 111% | [19] 108%

Cc1ccc2c(C)c3c(ccc4ccccc43)c[n+]2c1
inactive: [1] 95.8% | [2] 88.1% | [3] 65% | [4] 24% | [5] 24.5% | [6] 52.9% | [8] 74.2% | [9] 91.9% | [10] 77.8% | [11] 98.4% | [13] 26.3% | [14] 111% | [15] 91.7% | [16] 75.9% | [17] 89.7% | [18] 57.1% | [19] 61.3%
active: [7] -25.6%

S=C(Nc1ccc(Cl)cc1)Nc1ccc(Cl)cc1 (tested in a mixture with another compound)
inactive: [3] 16.8% | [4] 24.7% | [8] 13.8% | [10] 25.8% | [13] 11.1% | [19] 15.3%
active: [1] 9.22% | [2] 1.05% | [5] -36.6% | [6] 3.81% | [7] -61.3% | [9] 5.65% | [11] -32.7% | [20] -5.47% | [14] 1.45% | [15] 3.54% | [16] -20.3% | [17] -8.63%

Cc1c(C(N)=O)sc2ncn(CC(=O)NN=C3CCCCC3)c(=O)c12
inactive: [1] 109% | [2] 90.5% | [3] 102% | [4] 104% | [5] 99.5% | [6] 122% | [7] 106% | [8] 99.9% | [9] 103% | [10] 118% | [13] 96.3% | [14] 106% | [15] 109% | [16] 132% | [17] 111% | [18] 113% | [19] 109%
active: [11] 5.33%

C=C(c1ccc(C(=O)NCCCn2ccnc2)cc1)c1cc2c(cc1C)C(C)(C)CCC2(C)C
inactive: [1] 21.1% | [2] 16.1% | [3] 41.4% | [4] 48.4% | [5] 12.1% | [8] 66.7% | [11] 55.9% | [13] 19.5% | [14] 84.9% | [17] 116% | [18] 13.5% | [19] 11.1%
active: [6] -6.2% | [7] 0.58% | [9] -25.7% | [10] 6.96% | [16] -35.6%

N=C(N)c1ccc(-c2ccc(-c3cccs3)s2)cc1F
active: [1] -66.8% | [2] -82.1% | [3] -96.5% | [4] -65.1% | [5] -86.6% | [6] -72.4% | [7] -98% | [8] -79.7% | [9] -76.7% | [10] -96% | [11] -80.2% | [13] -65.3% | [20] -89.7% | [14] -94.3% | [15] -84.5% | [16] -72.6% | [17] -92.7% | [19] -55.5%

CCCCCCCC/C=C\CCCCCCCC(=O)OCCCCCC
inactive: [1] 101% | [2] 109% | [3] 117% | [4] 112% | [5] 97.1% | [6] 91.5% | [7] 108% | [8] 110% | [9] 98.8% | [10] 122% | [11] 123% | [13] 111% | [20] 91.8% | [14] 112% | [15] 107% | [16] 96% | [17] 70.5% | [18] 98.8% | [19] 104%

C=CCN1C(=O)/C(=c2\sc3n(c2=O)C2C(NN=3)N(CC)C(=O)N2CC)c2ccccc21 (centres undefined)
active: [2] 6.59%
inactive: [1] 15.7% | [3] 23.8% | [4] 26.8% | [5] 22.8% | [6] 22% | [7] 18.5% | [8] 26.1% | [9] 28.9% | [10] 62.4% | [11] 46.5% | [13] 35.8% | [20] 48.3% | [14] 60.6% | [15] 37.6% | [16] 43.2% | [17] 10.7% | [18] 12.8% | [19] 19.1%

Cc1[nH]c2ccccc2c1C1=CC(=O)C=CC1=O
inactive: [1] 74.6% | [2] 105% | [3] 82.8% | [4] 93% | [5] 72.4% | [6] 79.3% | [7] 85.6% | [8] 75.9% | [9] 79.1% | [10] 104% | [12] 107% | [13] 90.8% | [20] 59.5% | [14] 92.2% | [15] 58.7% | [16] 96.8% | [17] 121% | [18] 28.4%
